PubChem BioAssay (NCI)
“And” between values parts separate entries of the source, which are not always exact repeats. Equal entries are not always repeated. This is part of a sample that, as a whole, favours compounds with a hit. Of some 83,000 tested, about 20% had one in any assay.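 Cells were grown in 96-well plates and exposed to the test compound at a single concentration for 48 hours; results are reported as percent growth, with values below 10 considered active.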 Values without a mark were called inactive. The source made the active and inactive calls.

How the values were obtained:
Test in all cases: NCI-60 one-dose screen, 48 h (100 = growth as untreated, 0 = no growth, -100 = all killed)
Settings in all cases: 10 µM unless noted
NCI-H23 lung = tested on: NCI-H23 lung
NCI-H226 lung = tested on: NCI-H226 lung
NCI-H322M lung = tested on: NCI-H322M lung
HOP-62 NSCLC = tested on: HOP-62 NSCLC
NCI-H460 lung = tested on: NCI-H460 lung
HOP-92 NSCLC = tested on: HOP-92 NSCLC
NCI-H522 lung = tested on: NCI-H522 lung
A549/ATCC NSCLC = tested on: A549/ATCC NSCLC
786-0 renal = tested on: 786-0 renal
COLO 205 colon = tested on: COLO 205 colon
DU-145 prostate = tested on: DU-145 prostate
K-562 leukemia = tested on: K-562 leukemia
MALME-3M melanoma = tested on: MALME-3M melanoma
MDA-MB-231 breast = tested on: MDA-MB-231 breast
RXF 393 renal = tested on: RXF 393 renal
SF-268 CNS = tested on: SF-268 CNS
SF-295 CNS = tested on: SF-295 CNS
SF-539 CNS = tested on: SF-539 CNS
UACC-257 melanoma = tested on: UACC-257 melanoma
M14 melanoma = tested on: M14 melanoma

Compound | growth (NCI-H23 lung) | growth (NCI-H226 lung) | growth (NCI-H322M lung) | growth (HOP-62 NSCLC) | growth (NCI-H460 lung) | growth (HOP-92 NSCLC) | growth (NCI-H522 lung) | growth (A549/ATCC NSCLC) | growth (786-0 renal) | growth (COLO 205 colon) | growth (DU-145 prostate) | growth (K-562 leukemia) | growth (MALME-3M melanoma) | growth (MDA-MB-231 breast) | growth (RXF 393 renal) | growth (SF-268 CNS) | growth (SF-295 CNS) | growth (SF-539 CNS) | growth (UACC-257 melanoma) | growth (M14 melanoma)
COc1cc2ncnc(Nc3ccc(F)c(Cl)c3)c2cc1OCC(=O)N1CCCCC1 | 91% | 86.8% | 29% | 103% | 95.5% | 81.6% | 33.1% | 67.8% | 78.2% | 96% | 53.8% | 73.6% | 99.1% | 105% | 84.8% | 80% | 92.1% | 104% | 101% | 85.5%
CC[C@H](C)[C@H](NC(=O)[C@H](CCCCN)NC(=O)[C@H](CCCCN)NC(=O)[C@@H](NC(=O)[C@@H](NC(=O)[C@@H](N)Cc1cnc[nH]1)[C@@H](C)CC)[C@@H](C)CC)C(=O)N[C@@H](CCCNC(=N)N)C(=O)N[C@H](C(=O)N[C@@H](Cc1c[nH]c2ccccc12)C(=O)N[C@@H](Cc1ccc(O)cc1)C(=O)N[C@@H](CCCNC(=N)N)C(=O)N[C@@H](CCCCN)C(=O)N[C@@H](C)C(=O)N[C@@H](Cc1c[nH]c2ccccc12)C(=O)N[C@@H](Cc1cnc[nH]1)C(=O)N[C@H](C(=O)N[C@@H](CC(C)C)C(=O)NCC(=O)N[C@@H](CCCCN)C(=O)N[C@H](C(N)=O)C(C)C)C(C)C)[C@@H](C)O | 17.2% | 29.8% | 25.1% | 35.9% | 7.38% (active) | 56.7% | 45.9% | 39.2% | -28.3% (active) | -54.8% (active) | 30.7% | 67.9% | 4.7% (active) | 10.9% | 23.4% | -12.7% (active) | 24.5% | -12.2% (active) | 67.8% | -12% (active)
CCN(CC)CC#CCOC(=O)[C@]1(C)CCC[C@]2(C)c3ccc(C(C)C)cc3CC[C@@H]12 | 70.8% | 82.5% | 93.7% | 96.2% | 97.9% | 76.7% | 80.6% | 87.5% | 81.2% | 80.2% | 91.9% | 63.4% | 77.2% | 101% | 74.5% | 96.3% | 92.8% | 79.6% | 86.2% | 87%
O=C1C(c2c[nH]c3ccccc23)=C(c2coc3cc(Br)ccc23)C(=O)N1O | 93.1% | 87.1% | 97.1% | 104% | 97.2% | 92.1% | 89.4% | 98.4% | 94.6% | 117% | 107% | 93.8% | 107% | 85.9% | 105% | 98.6% | 95.3% | 106% | 100% | 101%
O=S(=O)(Nc1cc(Sc2cccc3cccnc23)c(O)c2ccccc12)c1ccc(F)cc1 | 17.7% | 44.3% | 31.7% | 44.7% | 4.76% (active) | 4.76% (active) | -48.7% (active) | 11.9% | 2.18% (active) | -64.6% (active) | -25.4% (active) | -20.1% (active) | -14% (active) | 19.6% | -5.08% (active) | 8.15% (active) | 22.1% | -15.6% (active) | -24.8% (active) | -42.8% (active)
O=C1/C(=C/c2ccc(-c3cccc(C(F)(F)F)c3)o2)SC(=S)N1CCc1ccc(O)cc1 | 85% | 101% | 90.3% | 88.9% | 72.4% | 63.5% | 4% (active) | 75% | 17.9% | -3.13% (active) | 12.8% | 20.6% | 71.6% | 90.5% | 82.2% | 56.8% | 96.6% | 76.2% | 95% | 57.5%
Clc1ccc2c(NCCN3CCN(c4ccnc(N5CCCC5)n4)CC3)ccnc2c1 | 56.8% | 80.3% | 44.3% | 77.3% | 16.7% | 23.3% | 45% | 24.6% | 29.4% | -46.5% (active) | 58.1% | 0.171% (active) | -43.3% (active) | 4.01% (active) | -59.2% (active) | 33% | 52.9% | -63.1% (active) | -62% (active) | -55.7% (active)
COc1ccc(-c2cc(=O)c3c(O)cc(O)cc3o2)cc1 | 96.3% and 100% | 106% | 109% and 103% | 113% and 114% | 104% and 97.2% | 95.4% and 75% | 83.2% and 77.9% | 97.1% and 94.8% | 107% | 101% | 103% and 97.8% | 91.5% | 113% and 110% | 113% and 91.4% | 121% and 116% | 98.5% and 99.4% | 101% and 104% | 94.5% and 105% | 127% and 126% | 118% and 122%
CN(C)CCCn1c2nc(=O)[nH]c(=O)c-2nc2cc(Cl)c(Cl)cc21 | 109% | 105% | 69.1% | 117% | 107% | 88.3% | -23.7% (active) | 99% | 103% | 4.28% (active) | 115% | 47.9% | 106% | 98.6% | 111% | 108% | 99.3% | 105% | 41.7% | 51.1%
Cc1ccc(Nc2nc(-c3cc(O)c(C)c(C)c3O)cs2)cc1 | 90.4% | 90.2% | 102% | 99.9% | 104% | 98.2% | 65.8% | 88.1% | 118% | 116% | 97.3% | 66.5% | 109% | 104% | 99.3% | 92.3% | 101% | 96.6% | 104% | 96.6%
CN(C)C(=O)c1cc2cnc(Nc3ccc(-c4csc5c(=S)cc(N6CCOCC6)oc45)cc3)nc2n1C1CCCC1 | 7.49% (active) | 15.8% | 18.4% | 6.1% (active) | 3.26% (active) | -5.69% (active) | 4.24% (active) | 5.94% (active) | 9.52% (active) | -33.9% (active) | 16.9% | 10% | 17.8% | 10.2% | -53.9% (active) | 11.1% | 1.23% (active) | -24.5% (active) | 4.13% (active) | 7.51% (active)
COc1cc(/C=C/C(=O)c2ccc(NC(=O)CSc3nnc(-c4cc(-c5ccccc5)nc5ccccc45)n3-c3ccccc3)cc2)cc(OC)c1OC | 86.8% | 85.4% | 91.7% | 93.7% | 90.4% | 88.6% | 70.7% | 85.8% | 94.7% | 86.4% | 83.7% | 49.7% | 94.6% | 64.2% | 94.1% | 90.8% | 96.6% | 88.3% | 109% | 94.5%
O=c1oc2c(Br)cc(Br)cc2cc1-c1cc(-c2ccc(-c3cc(-c4cc5cc(Br)cc(Br)c5oc4=O)nc(-c4cc5cc(Br)cc(Br)c5oc4=O)c3)cc2)cc(-c2cc3cc(Br)cc(Br)c3oc2=O)n1 | 96.5% | 102% | 97.3% | 104% | 105% | 108% | 86.8% | 105% | 111% | 110% | 112% | 97.9% | 92.6% | 93.7% | 119% | 105% | 106% | 107% | 109% | 107%
N#CC(Cc1cccc2ccccc12)c1cc2ccccc2[nH]1 (stereo not given) | 85% | 83.1% | 84.8% | 78.4% | 99.8% | 55.6% | 75.5% | 89.5% | 95.3% | 105% | 103% | 86.6% | 81.9% | 81.4% | 87.8% | 89.3% | 95.9% | 102% | 93.9% | 82.6%
N#Cc1c(-c2cccc(F)c2)cc(-c2cccnc2)[nH]c1=O | 105% | 101% | 101% | 95.7% | 109% | 110% | 90.1% | 101% | 97.6% | 108% | 107% | 95.3% | 103% | 104% | 112% | 103% | 102% | 99.3% | 112% | 102%
